High-throughput results: PubChem, National Center for Advancing Translational Sciences (NCATS)
Rows were chosen to be rich in hits. Some 2.6% of all compounds tested hit in one or more screens of this group.
GLP-1R inv ag: acts as inverse agonist at human GLP-1 receptor; Potency, µM (highest dose often 38.3 µM), inactives show at the top dose activity change, negative = inhibition, usual class: inhibitors; hit rate 1.6% among 410,000; HEK293 GLP-1R CRE-luciferase, luminescence, 24 h; GLP-1R form is constitutively active; AID 624417; P43220; note: % is set by controls: 0 for no effect and ±100 for the full control effect; nearly all actives have a fitted effect of over 55% in size
Target sequence (P43220 whole entry, looked up): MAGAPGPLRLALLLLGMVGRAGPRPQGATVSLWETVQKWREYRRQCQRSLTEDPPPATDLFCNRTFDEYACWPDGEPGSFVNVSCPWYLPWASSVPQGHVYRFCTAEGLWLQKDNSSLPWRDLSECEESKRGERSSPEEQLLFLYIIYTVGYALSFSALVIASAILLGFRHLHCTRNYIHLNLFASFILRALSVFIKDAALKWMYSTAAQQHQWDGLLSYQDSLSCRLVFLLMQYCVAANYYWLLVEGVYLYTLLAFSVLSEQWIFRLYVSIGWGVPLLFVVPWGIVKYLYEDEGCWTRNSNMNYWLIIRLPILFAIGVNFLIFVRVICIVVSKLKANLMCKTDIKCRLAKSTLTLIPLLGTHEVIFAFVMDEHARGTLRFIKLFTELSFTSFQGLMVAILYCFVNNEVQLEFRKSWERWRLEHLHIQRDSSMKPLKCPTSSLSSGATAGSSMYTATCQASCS
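Assay principle: reduced luminescence from a cAMP-responsive reporter in HEK293 cells co-expressing a constitutively active GLP-1R. Conditions: 24 hr compound incubation, 37 deg C, 5% CO2.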
BRCA1 expr act: BRCA1 expression activation. AID 624202. MCF7-BRCA1-FFLuc reporter, luminescence, 48 h; response scale: scaled: vehicle 0%, 10 µM genistein 100%. Potency, µM (series often up to 46.1 µM), without a hit: at the highest dose activation, usual class: activators. hit rate 1.1% among 380,000; note: nearly all actives have a fitted effect of over 80% in size
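MCF7-BRCA1-FFLuc, 2000 cells/well; 2 h attach, 37 °C/5% CO2; compound 48 h; luciferase substrate 15 min; luminescence end-point. Norm. to genistein 10 microM max activation and DMSO; concentration-response curves fitted.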
GLP1R ag: GLP-1 receptor (human) agonism; P43220; HEK293 GLP-1R CRE-luciferase, luminescence, 4-6 h; cells express a hypersensitive GLP-1R form; Potency, µM (doses to about 45.6 µM), for inactives: at the highest dose activation, hits mostly activators; hit rate 0.007% among 380,000; AID 624172; note: % of control where 0% means no effect
GLP1R cytotox: cytotoxicity counter-screen for GLP-1 receptor inverse agonists | hit rate 0.13% among 410,000 | HEK293 cAMP-luciferase reporter cells, luminescence, 24 h | AID 624418 | Potency, µM (titrated, usually from 38.3 µM), for inactives: at the top dose activity change, negative = inhibition, usual class: inhibitors;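 note: loss of luciferase light is scored as toxicity; % is set by controls: 0 for no effect and ±100 for the full control effect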
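Step one: seed cells (200 cells/uL, DMEM with 10% Nu serum, 1% pen-strep). Step two: 12-hour incubation at 37 deg C. Step three: pin 23 nL compound, incubate 24 hr. Step four: add luciferase reagent, read luminescence 12 min later.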
* = called active by the depositor; ? = inconclusive; · = not tested or not shown. Calls come from the whole dose curve; as a rule, active = well fitted curve in the direction sought with a large enough effect; inconclusive = small, poorly fitted or top-dose-only effect, or another doubt; inactive = no such curve, though single readings can be large; an effect the other way counts as inactive or inconclusive. Potency is the fitted concentration of half-maximal effect.

SMILES | GLP-1R inv ag | BRCA1 expr act | GLP1R ag | GLP1R cytotox
O=C(Nc1ccc(N2CCOCC2)cc1)c1cccc(-n2cnnc2)c1 | 6% | 17% | 4% | -2%
COc1ccc(-c2cc(C)no2)cc1S(=O)(=O)N1CCN(c2cccc(C)c2)C(C)C1 (stereo not drawn) | ? | 0% | -4% | 4%
CCN(c1ccccc1)S(=O)(=O)c1nnc(NC(=O)COc2cccc(C)c2)s1 | -25% | · | · | -18%
CNc1cccc(-c2c(OC)cccc2OC)n1 | -14% | 14% | 9% | 5%
O=C1/C(=C\c2ccc(O)c(O)c2)SC(=S)N1Cc1ccccc1 | ? | -52% | 6% | 10µM*
CCC(CO)Nc1ccn2nc(-c3cccs3)cc2n1 (stereo not drawn) | 30% | 5.6µM* | 15% | 4%
NS(=O)(=O)c1ccc(CCNCc2ccccc2OCc2ccc(Cl)cc2)cc1 | 7.9µM* | 0% | -5% | -29%
CC(=O)Nc1ccc(Nc2nc3c(S(=O)(=O)c4cccc(Cl)c4)nnn3c3ccsc23)cc1 | 17% | · | · | 12%
O=C(CSc1nc2ccccc2nc1SCC(=O)N1CCCCC1)N1CCCCC1 | 10µM* | -24% | -1% | ?
CN(C)c1ccc(C2C=Cc3ccccc32)c2ccccc12 (stereo not drawn) | · | -40% | · | ·
O=C(Cc1ccc(OCc2ccccc2)cc1)NO | · | 59% | · | ·
CC(C)(C)c1ccc(S(=O)(=O)CCc2ccccn2)cc1 | 5% | 14µM* | -4% | -7%
CN(CC(=O)NC1(C)CCS(=O)(=O)C1)S(=O)(=O)c1ccc(Cl)cc1 (stereo not drawn) | 8% | 4% | -22% | 10%
Fc1ccccc1CSc1nnc(-c2cccs2)o1 | -28% | 4µM* | 2% | -9%
CCOc1cc(/C=C2\C(=O)N(Cc3ccc(C)cc3)C(C)=C2C(=O)OC)ccc1O | ? | -48% | -12% | -25%
CCOC(=O)C1(Cc2cccc(Cl)c2)CCCN(C(=O)c2ccnn2C)C1 (stereo not drawn) | -5% | 16% | -4% | 0%
CC(C)(C)C(c1nc2ccccc2[nH]1)n1c(-c2ccsc2)nc2ccccc21 (stereo not drawn) | 10µM* | · | · | ?
Cc1onc(-c2ccc(Cl)cc2Cl)c1-c1csc(COc2ccccc2)n1 | 2.8µM* | -44% | 5% | 13%
Cc1cc(-c2ccc(S(=O)(=O)Nc3ccc(Cl)cc3)cc2)on1 | ? | · | · | -7%
CC(Oc1cccc(Cl)c1)C(=O)Nc1nc(-c2ccccn2)cs1 (stereo not drawn) | 5µM* | -82% | 1% | ?
Cc1ccc2c(Sc3ccc(Cl)cc3)c(C(=O)N3CCC(C)CC3)[nH]c2c1 | 10µM* | · | · | -10%
Cc1ccc(-c2csc(N3CCC[C@@H]3C(=O)NCCn3c(C(F)(F)F)nc4ccccc43)n2)cc1 | ? | -50% | -5% | -5%
CN(C)c1ccc(/C=C/c2ccnc3ccccc23)cc1O | · | 13% | · | ·
O=C(c1ccc(F)cc1)c1cnc(Nc2ccccc2)s1 | 15% | 2µM* | 5% | 10%
O=C(c1cc2cc(Cl)ccc2[nH]1)N1CCN(Cc2ccc3c(c2)OCO3)CC1 | 11µM* | -49% | -3% | -17%
SMILES | GLP-1R inv ag | BRCA1 expr act | GLP1R ag | GLP1R cytotox
Cc1[nH]c2ccccc2c1C(=O)C(=O)NC1CC(=O)N(c2ccc(F)cc2)C1 (stereo not drawn) | -25% | 1% | -14% | 9%
CCN(Cc1ccccc1)C(=O)CN(c1ccc(OC)cc1)S(=O)(=O)c1c(C)nn(C)c1C | -7% | -8% | 0% | -9%
Cn1cc(CN2CCCC(C(=O)Nc3cccc(-c4cc5ccccc5[nH]4)c3)C2)cn1 (stereo not drawn) | ? | -95% | -3% | ?
Cc1onc(-c2ccccc2Cl)c1C(=O)Oc1cccc2cccnc12 | 13µM* | -23% | 7% | ?
C/C(=N\NC(=S)NCc1ccccc1)c1ccc2c(c1)OCCO2 | 10µM* | -1% | ? | ?
Cc1c(C(=O)NN2CCCCC2)nn(-c2ccc(Cl)cc2Cl)c1-c1ccc(Cl)cc1 | · | · | -4% | ·
CCc1ccccc1NC(=O)/C(=C/c1ccco1)c1ccccc1 | 7.1µM* | -22% | -4% | -5%
CCOc1ccc(N2C(=O)c3[nH]nc(-c4ccccc4)c3C2c2ccc(O)c(OC)c2)cc1 (stereo not drawn) | 8% | · | · | -20%
COC(=O)c1ccc(C23CC4(C2)[C@H](CN(Cc2cccnc2)[C@@H]4c2ccccc2)C3c2ccccc2)cc1 (stereo partly drawn) | 8.9µM* | 0% | -1% | 7%
CCn1c(=O)c(C(=O)NCCc2ccccc2)c(O)c2ccccc21 | ? | -62% | 1% | 7%
O=C(c1ccccc1)C(Nc1cccc([N+](=O)[O-])c1)c1ccccc1 (stereo not drawn) | 7.9µM* | -29% | 21% | -2%
O=C(NCc1ccccc1)c1cc2sccc2n1Cc1ccc(F)cc1 | 10µM* | -23% | -3% | 3%
Cc1cc(C)c2nc(NC(=O)c3ccc(OCC4CCCO4)cc3)sc2c1 (stereo not drawn) | 19% | ? | 15% | -10%
Cc1cc(N2CCOCC2)nc2ccc(Cl)cc12 | 45% | 7.9µM* | 11% | 34%
Cn1c(=O)cc(SCC(=O)N2CCCC2)c2ccccc21 | 18% | -28% | 6% | -14%
CNCCC=C1c2ccccc2C=Cc2ccccc21 | 5µM* | -12% | 27% | 6%
CCC(/C=C1\Sc2ccc(OC)cc2N1CCO)=C\c1sc2ccc(OC)cc2[n+]1CCO | 10µM* | -74% | 3% | -18%
CCc1ccc(NC(=O)N2CCC(N3CCN(Cc4ccc(C)cc4)C(=O)C3=O)CC2)cc1 | 1% | · | · | -14%
CCc1ccc2occ(CC(=O)N(Cc3ccccc3)C3CCS(=O)(=O)C3)c2c1 (stereo not drawn) | ? | · | · | -16%
Cc1ccccc1NS(=O)(=O)c1ccc2[nH]cc(C(=O)N3CCCC3)c(=O)c2c1 | 9% | · | · | -11%
Oc1c(Br)cc(/C=N/Nc2nncc3ccccc23)cc1Br | 29% | 8.9µM* | 21% | -8%
CN(C)CCCn1c2c(c(SCC(=O)Nc3ccc4c(c3)OCCO4)nc1=O)CCC2 | -28% | -49% | 3% | -16%
Cc1ccc(C2(SCC(N)C(=O)O)c3ccccc3-c3ccccc32)cc1 (stereo not drawn) | ? | -1% | -2% | -5%
COc1cc(Cl)ccc1OCc1cc(C(=O)N2CCN(C)CC2)no1 | -2% | 15% | -1% | -2%
COc1cccc(OCc2cc(C(=O)N(C)Cc3nc4ccccc4[nH]3)no2)c1 | ? | 86% | 10% | 1%
Cc1c2cnn(-c3ccccc3)c(=O)c2c(C)n1CC(=O)NCc1ccccc1Br | 3% | · | · | 0%
